M1 ag – agonists of human M1 muscarinic receptor. P11229. CHO-K1 hM1, Fluo-8 calcium fluorescence, agonist mode; 0% DMSO, 100% acetylcholine EC100. activation, % at 3 µM. actives 0.33% (n = 360,000). AID 588814;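 active means activation above the run's mean compound activation plus 3 SD, cut at about 16% in these data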;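 further: peak over basal fluorescence ratio within a 140 s kinetic read after compound addition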
Target sequence (P11229 whole entry, looked up): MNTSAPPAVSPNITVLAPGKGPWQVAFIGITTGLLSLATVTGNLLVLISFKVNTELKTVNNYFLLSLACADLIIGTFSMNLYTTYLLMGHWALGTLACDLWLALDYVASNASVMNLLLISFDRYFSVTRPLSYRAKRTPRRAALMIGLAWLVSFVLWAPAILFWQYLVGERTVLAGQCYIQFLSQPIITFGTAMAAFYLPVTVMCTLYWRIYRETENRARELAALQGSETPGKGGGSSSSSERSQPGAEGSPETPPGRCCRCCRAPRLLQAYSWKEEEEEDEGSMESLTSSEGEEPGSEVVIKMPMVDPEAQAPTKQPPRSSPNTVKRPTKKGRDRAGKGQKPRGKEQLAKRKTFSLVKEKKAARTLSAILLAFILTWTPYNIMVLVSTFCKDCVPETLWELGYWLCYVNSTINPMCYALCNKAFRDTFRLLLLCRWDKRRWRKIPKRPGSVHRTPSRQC
CHO-K1 Ca PAM – counter-screen for M1 PAMs: effect in parental CHO-K1 cells; ATP EC20, Fluo-8 calcium fluorescence; 0% at ATP EC20, 100% at ATP max; actives 0.02% (n = 360,000); AID 602247; activation, % at 3 µM;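 active means activation above the run cutoff, the mean activation of all test compounds plus 3 SD, cut at about 40% in these data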;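 further: peak over basal fluorescence ratio in a 140 s read after ATP addition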
M1 ag parental – nonselective activator or artifact in parental CHO-K1 cells. Fluo-8 calcium fluorescence; scaled to maximal ATP response, vehicle zero. activation, % at 3 µM. actives 0.48% (n = 360,000). AID 602248; in the data active means activation above about 15%;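 further: untransfected CHO-K1 host cells lacking M1 receptor as counterscreen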
M1 antag – blocks human M1 muscarinic receptor; CHO-K1 hM1, Fluo-8 calcium fluorescence, ACh EC80 antagonist; inhibition, % at 3 µM; actives 1.3% (n = 360,000);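 active means percent inhibition above its own plate's cutoff, namely the mean of that plate's compound wells plus 3 SD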;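 further: peak over basal fluorescence ratio during 140 s after agonist addition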
CHRM1 PAM – potentiates human M1 receptor response to acetylcholine. CHO-K1 hM1, Fluo-8 calcium fluorescence, ACh EC20; 0% = ACh EC20, 100% = maximal ACh. activation, % at 3 µM. actives 0.088% (n = 360,000); in the data active means activation above about 19%, passing the limit was not always enough
CHO-K1 Ca antag – M1 antagonist counterscreen hit in parental CHO-K1 cells. ATP-induced calcium, Fluo-8 fluorescence. inhibition, % at 3 µM. actives 0.6% (n = 360,000). AID 602250;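 active means inhibition above a per-plate cutoff, the plate's mean sample inhibition plus 3 SD, cut at about 24% in these data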
Large screens that a line does not name were inactive. A selection: hits, their analogues and other compounds. The true share with any hit is near 2.4%.

Cc1ccc(-c2cccc(CN3CCN(C4CCN(C(C)C)CC4)C(CCO)C3)c2)o1 (stereo not drawn)	M1 antag 31
CC(c1ccccc1)n1c(N2CCNCC2)nc2c1c(=O)[nH]c(=O)n2C (stereo not drawn)	M1 antag 69.5
CNS(=O)(=O)c1cn(CC(=O)NCc2ccc(F)cc2)cc1S(=O)(=O)NC	none
C=CC(O)(C#CCN(CC)CC)c1ccccc1 (stereo not drawn)	M1 antag 38
CC1(C)Oc2ccc3ccc(=O)oc3c2/C(=C/Nc2ccc(O)cc2)C1=O	none
C[C@H]1CN([C@@H](C)CO)C(=O)c2cccc(NC(=O)Nc3ccc(C(F)(F)F)cc3)c2O[C@H]1CN(C)C	CHRM1 PAM 26.5
O=C(CN1CCCCC1)N1c2ccccc2Oc2ccccc21	M1 antag 74.7
COc1ccc(/C=C/C(=O)NC(=S)NNC(=O)c2cccs2)cc1	M1 ag 21.2
COCCNC(=O)c1ccccc1NC(=O)CCSc1ccccc1	none
COc1ccc(Cl)cc1C(=O)NCCN(C)C	none
CC(=O)c1ccccc1OCCOCCOc1ccccc1C(C)=O	none
CCOC(=O)C1=C(CC)Nc2ccccc2N=C1NC(=O)Nc1ccc(Cl)c(Cl)c1	M1 antag 33
Cc1ccccc1C(=O)Oc1cc(N)n(S(C)(=O)=O)n1	CHO-K1 Ca antag 24
CC(C)Sc1nc(-c2cccs2)nc2cc(Cl)ccc12	none (no result: M1 ag, M1 antag, CHRM1 PAM)
CC1Cc2ccccc2N1C(=O)CN1CCCCC1 (stereo not drawn)	none
c1ccc(OCCOCCN2CCN(C(c3ccccc3)c3ccccc3)CC2)cc1	M1 antag 100
COc1cc(OC)c(OC)cc1CN1CCN(C(=O)CC(C)C)CC1	none
Cc1c(NC(=O)CN2C(=O)NC(C)(c3ccc(Cl)cc3)C2=O)c(=O)n(-c2ccccc2)n1C (stereo not drawn)	none
CC(=O)N1CCN(CC(C)(C)NS(=O)(=O)c2ccccc2)CC1	none
CC(=O)Nc1cccc2c1C(=O)N(c1cccc(C)c1)C2=O	none
COc1ccc(-c2csc(Nc3ccc(S(=O)(=O)Nc4cc(C)on4)cc3)n2)cc1C	M1 antag 46
CCCCC[C@H](O)/C=C/[C@H]1CCC(=O)[C@@H]1CCCCCCC(=O)N1CCCCC1CO (stereo partly drawn)	M1 ag parental 16, CHO-K1 Ca antag 53
c1ccc(CNc2ncnc3scc(-c4cccs4)c23)nc1	M1 antag 30
CCOc1ccc(CCNC(=O)c2ccc(OCc3c(C)noc3C)cc2)cc1OCC	none
Cc1ccc(OCCn2cc(/C(N)=N/O)c3ccccc32)cc1C	CHO-K1 Ca antag 28.3
COc1ccccc1CNC(=O)CC12CC3CC(CC(Br)(C3)C1)C2	none
N/C(=N/OC(=O)c1ccc(Cl)cc1)c1ncc([N+](=O)[O-])s1	CHO-K1 Ca antag 29.2
CCn1c(SCC(=O)c2ccccc2)nnc1-c1cccs1	CHO-K1 Ca antag 26.1
O=C(NCCN1C(=O)S/C(=C\c2ccccc2)C1=O)c1cc(S(=O)(=O)N2CCOCC2)c(Cl)cc1Cl	M1 ag parental 15, M1 antag 43
COc1ccc(S(=O)(=O)NCC2CCC(C(=O)NCc3ccc(F)cc3)CC2)cc1 (stereo not drawn)	none
COc1cc(Cl)c(C)cc1NC(=O)CSc1sc2c(O)cc(=O)[nH]c2c1C#N	none
COc1ccc(OC)c(NC(=O)CSc2ncnc3sc(C)cc23)c1	none
CCCCCOC(=O)Cn1c(=O)oc2ccccc21	none
CN1CCN(NC(=O)c2cc(-c3cccc(Cl)c3)nc3ccccc23)CC1	none
CCN(CC)C(=O)N1c2ccccc2Sc2ccccc21	none
Cc1c(CCOC(=O)CC23CC4CC(CC(C4)C2)C3)sc[n+]1Cc1ccccc1	M1 antag 99
O=C(O)c1cccc(N2C(=O)c3cccc4c(Cl)ccc(c34)C2=O)c1	none

Screens: PubChem BioAssay, The Scripps Research Institute Molecular Screening Center
